# Key:
# Assay in all cases: DAPPL (digital affinity profiling via proximity ligation, sequencing); 10 mM Tris-HCl pH 7.5, 50 mM NaCl, 1 mM DTT, 4% glycerol, room temperature, 30 min; GST-TFs on glutathione beads, 16-mer random dsDNA library, 0.1% formaldehyde crosslink after washing; high values mean tight binding
# FLI1 = molecular target: T1, FLI1 (Homo sapiens, UniProt Q01543 1-452); settings: protein: recombinant; tags: N-terminal GST; dsDNA, one strand shown
# T1 sequence: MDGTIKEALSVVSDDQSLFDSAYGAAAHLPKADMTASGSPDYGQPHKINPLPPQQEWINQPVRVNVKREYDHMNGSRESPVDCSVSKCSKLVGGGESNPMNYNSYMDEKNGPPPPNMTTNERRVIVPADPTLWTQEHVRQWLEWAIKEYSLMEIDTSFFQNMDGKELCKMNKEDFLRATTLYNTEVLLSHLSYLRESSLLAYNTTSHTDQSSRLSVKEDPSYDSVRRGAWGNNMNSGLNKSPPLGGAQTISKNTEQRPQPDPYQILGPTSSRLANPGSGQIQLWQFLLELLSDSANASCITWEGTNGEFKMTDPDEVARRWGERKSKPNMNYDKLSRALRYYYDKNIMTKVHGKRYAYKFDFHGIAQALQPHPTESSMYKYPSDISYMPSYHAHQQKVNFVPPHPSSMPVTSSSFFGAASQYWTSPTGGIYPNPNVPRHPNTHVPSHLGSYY
# Procedure, shortened: (§1)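 Beads coated with glutathione captured GST-fused human transcription factors that had been expressed in yeast, and the factors were then given DNA barcodes and pooled with a tag-only sample. The pools were incubated with 200 nmole of a random double-stranded 16-mer DNA library in Tris/NaCl/DTT/glycerol buffer for 30 min at room temperature, washed, crosslinked with 0.1% formaldehyde and proximity-ligated with BsaI/T4 ligase at 37 °C for 1 h. PCR amplification and Illumina NextSeq500 sequencing came last. Binding signal is each hexamer's read frequency for a factor divided by its frequency for the tag-only sample.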
# ELK1 = molecular target: T2, ELK1 (Homo sapiens, UniProt P19419 1-428); settings: protein: recombinant; tags: N-terminal GST; dsDNA, one strand shown
# T2 sequence: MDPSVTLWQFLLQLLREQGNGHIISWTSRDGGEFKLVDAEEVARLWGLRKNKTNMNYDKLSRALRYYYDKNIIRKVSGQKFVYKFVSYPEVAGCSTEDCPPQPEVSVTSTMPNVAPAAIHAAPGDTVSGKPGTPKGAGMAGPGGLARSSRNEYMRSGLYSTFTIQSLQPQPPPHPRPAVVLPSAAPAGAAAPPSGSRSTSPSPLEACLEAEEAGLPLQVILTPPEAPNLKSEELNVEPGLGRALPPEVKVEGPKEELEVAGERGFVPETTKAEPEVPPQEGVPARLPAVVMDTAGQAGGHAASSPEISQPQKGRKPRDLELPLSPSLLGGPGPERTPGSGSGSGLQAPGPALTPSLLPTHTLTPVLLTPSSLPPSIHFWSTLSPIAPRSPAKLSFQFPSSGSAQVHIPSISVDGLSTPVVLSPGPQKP
# Procedure, shortened: as §1
# GABPA = molecular target: T3, GABPA (Homo sapiens, UniProt Q06546 1-454); settings: protein: recombinant; tags: N-terminal GST; dsDNA, one strand shown
# T3 sequence: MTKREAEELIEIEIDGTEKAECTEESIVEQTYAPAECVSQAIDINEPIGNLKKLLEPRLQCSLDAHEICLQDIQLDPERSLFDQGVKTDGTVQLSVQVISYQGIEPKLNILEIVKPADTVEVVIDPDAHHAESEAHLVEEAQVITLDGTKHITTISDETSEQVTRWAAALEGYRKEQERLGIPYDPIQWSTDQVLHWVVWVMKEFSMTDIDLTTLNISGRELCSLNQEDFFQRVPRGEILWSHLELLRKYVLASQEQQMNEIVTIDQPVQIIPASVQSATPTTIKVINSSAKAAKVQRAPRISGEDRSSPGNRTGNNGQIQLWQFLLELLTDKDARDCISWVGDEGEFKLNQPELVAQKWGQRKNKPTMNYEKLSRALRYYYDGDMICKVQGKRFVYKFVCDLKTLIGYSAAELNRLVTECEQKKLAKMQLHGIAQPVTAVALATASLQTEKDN
# Procedure, shortened: as §1
# ERG = molecular target: T4, ERG (Homo sapiens, UniProt P11308 1-479); settings: protein: recombinant; tags: N-terminal GST; dsDNA, one strand shown
# T4 sequence: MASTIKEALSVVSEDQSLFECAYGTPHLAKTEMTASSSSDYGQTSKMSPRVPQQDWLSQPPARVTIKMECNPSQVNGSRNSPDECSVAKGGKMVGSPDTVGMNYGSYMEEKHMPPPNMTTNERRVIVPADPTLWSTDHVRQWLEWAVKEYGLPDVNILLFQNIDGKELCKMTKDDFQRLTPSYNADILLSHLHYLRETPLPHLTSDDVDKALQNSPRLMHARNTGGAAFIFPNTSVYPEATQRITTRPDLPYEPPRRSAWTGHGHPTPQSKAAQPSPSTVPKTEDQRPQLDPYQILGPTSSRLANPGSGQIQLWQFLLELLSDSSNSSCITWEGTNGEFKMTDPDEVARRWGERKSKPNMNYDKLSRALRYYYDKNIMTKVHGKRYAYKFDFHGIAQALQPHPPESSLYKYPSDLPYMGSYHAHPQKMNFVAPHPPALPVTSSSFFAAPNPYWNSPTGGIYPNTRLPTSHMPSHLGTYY
# Procedure, shortened: as §1
# ELF1 = ELF1 (Homo sapiens, UniProt P32519 1-619); settings: protein: recombinant; tags: N-terminal GST; dsDNA, one strand shown
# ELF1, sequence (P32519 whole entry): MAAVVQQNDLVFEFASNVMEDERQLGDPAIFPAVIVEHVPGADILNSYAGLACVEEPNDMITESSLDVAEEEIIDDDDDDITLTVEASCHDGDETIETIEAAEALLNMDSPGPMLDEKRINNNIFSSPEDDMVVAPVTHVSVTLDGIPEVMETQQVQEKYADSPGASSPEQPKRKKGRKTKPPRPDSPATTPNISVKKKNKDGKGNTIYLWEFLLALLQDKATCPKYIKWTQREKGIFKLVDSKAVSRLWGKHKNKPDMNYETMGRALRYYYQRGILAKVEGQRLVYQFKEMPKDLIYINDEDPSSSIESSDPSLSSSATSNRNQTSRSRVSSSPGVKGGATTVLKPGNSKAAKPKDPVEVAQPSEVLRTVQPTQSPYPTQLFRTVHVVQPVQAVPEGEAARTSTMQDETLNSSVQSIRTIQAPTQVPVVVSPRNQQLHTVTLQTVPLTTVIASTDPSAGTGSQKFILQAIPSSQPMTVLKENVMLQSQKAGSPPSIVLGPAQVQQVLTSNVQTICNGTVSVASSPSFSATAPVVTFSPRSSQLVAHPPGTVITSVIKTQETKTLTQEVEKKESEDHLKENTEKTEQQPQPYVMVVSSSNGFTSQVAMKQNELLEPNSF
# Procedure, shortened: as §1
# EHF = molecular target: T5, EHF (Homo sapiens, UniProt Q9NZC4 1-300); settings: protein: recombinant; tags: N-terminal GST; dsDNA, one strand shown
# T5 sequence: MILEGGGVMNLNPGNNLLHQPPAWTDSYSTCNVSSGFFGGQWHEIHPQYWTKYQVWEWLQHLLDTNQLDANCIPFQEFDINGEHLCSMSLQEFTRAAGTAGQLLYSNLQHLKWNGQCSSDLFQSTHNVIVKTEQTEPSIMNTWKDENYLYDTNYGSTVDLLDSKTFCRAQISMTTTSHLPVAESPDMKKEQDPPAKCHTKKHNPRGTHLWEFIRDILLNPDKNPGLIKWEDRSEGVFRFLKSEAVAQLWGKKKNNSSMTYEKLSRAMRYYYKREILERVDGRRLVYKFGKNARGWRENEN
# Procedure, shortened: as §1
# SPI1 = SPI1 (Homo sapiens, UniProt P17947 1-270); settings: protein: recombinant; tags: N-terminal GST; dsDNA, one strand shown
# Procedure, shortened: as §1
# SPIB = SPIB (Homo sapiens, UniProt Q01892 1-262); settings: protein: recombinant; tags: N-terminal GST; dsDNA, one strand shown
# SPIB, sequence (Q01892 whole entry): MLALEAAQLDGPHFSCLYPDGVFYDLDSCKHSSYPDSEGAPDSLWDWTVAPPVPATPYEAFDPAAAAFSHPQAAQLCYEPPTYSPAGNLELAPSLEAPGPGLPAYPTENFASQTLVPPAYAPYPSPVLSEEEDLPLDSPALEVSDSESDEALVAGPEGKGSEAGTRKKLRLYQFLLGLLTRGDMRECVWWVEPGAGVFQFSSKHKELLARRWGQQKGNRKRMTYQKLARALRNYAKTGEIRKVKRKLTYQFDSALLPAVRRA
# Procedure, shortened: as §1
# ELK3 = molecular target: T6, ELK3 (Homo sapiens, UniProt P41970 1-407); settings: protein: recombinant; tags: N-terminal GST; dsDNA, one strand shown
# T6 sequence: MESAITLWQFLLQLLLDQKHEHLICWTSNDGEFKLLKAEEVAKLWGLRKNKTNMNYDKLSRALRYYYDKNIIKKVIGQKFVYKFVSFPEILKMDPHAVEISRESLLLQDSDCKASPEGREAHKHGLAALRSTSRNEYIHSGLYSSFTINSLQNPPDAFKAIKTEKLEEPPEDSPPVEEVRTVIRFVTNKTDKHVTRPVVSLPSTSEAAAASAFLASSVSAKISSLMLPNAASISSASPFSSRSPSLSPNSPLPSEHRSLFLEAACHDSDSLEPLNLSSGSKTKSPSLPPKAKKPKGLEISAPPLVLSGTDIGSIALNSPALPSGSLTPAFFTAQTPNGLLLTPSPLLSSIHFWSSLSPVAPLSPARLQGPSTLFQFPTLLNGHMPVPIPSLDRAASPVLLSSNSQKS
# Procedure, shortened: as §1
# FEV = molecular target: T7, FEV (Homo sapiens, UniProt Q99581 1-238); settings: protein: recombinant; tags: N-terminal GST; dsDNA, one strand shown
# T7 sequence: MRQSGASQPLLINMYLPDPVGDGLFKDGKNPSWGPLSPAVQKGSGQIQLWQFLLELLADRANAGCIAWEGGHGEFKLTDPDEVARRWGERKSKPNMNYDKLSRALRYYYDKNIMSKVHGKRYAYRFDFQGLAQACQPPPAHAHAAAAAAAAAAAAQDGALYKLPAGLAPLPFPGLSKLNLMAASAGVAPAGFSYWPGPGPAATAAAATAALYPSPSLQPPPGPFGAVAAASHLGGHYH
# Procedure, shortened: as §1
# ETV5 = ETV5 (Homo sapiens, UniProt P41161 1-510); settings: protein: recombinant; tags: N-terminal GST; dsDNA, one strand shown
# ETV5, sequence (P41161 whole entry): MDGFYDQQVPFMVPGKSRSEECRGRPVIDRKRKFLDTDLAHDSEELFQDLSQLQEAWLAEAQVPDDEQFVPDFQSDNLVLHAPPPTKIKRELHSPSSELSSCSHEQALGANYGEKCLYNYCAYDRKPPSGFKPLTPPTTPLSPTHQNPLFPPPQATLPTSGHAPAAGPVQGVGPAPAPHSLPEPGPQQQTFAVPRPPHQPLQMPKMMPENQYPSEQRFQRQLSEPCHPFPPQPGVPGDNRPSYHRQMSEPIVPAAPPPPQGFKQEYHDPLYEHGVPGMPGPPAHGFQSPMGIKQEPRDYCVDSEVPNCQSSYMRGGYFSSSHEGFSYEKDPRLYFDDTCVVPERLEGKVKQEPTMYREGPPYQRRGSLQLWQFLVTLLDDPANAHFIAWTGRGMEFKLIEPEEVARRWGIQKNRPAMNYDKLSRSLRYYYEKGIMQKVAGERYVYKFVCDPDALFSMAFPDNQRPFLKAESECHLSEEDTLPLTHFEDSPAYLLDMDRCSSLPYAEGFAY
# Procedure, shortened: as §1
# HSF1 = HSF1 (Homo sapiens, UniProt Q00613 1-529); settings: protein: recombinant; tags: N-terminal GST; chain copies: 3; dsDNA, one strand shown
# HSF1, sequence (Q00613 whole entry): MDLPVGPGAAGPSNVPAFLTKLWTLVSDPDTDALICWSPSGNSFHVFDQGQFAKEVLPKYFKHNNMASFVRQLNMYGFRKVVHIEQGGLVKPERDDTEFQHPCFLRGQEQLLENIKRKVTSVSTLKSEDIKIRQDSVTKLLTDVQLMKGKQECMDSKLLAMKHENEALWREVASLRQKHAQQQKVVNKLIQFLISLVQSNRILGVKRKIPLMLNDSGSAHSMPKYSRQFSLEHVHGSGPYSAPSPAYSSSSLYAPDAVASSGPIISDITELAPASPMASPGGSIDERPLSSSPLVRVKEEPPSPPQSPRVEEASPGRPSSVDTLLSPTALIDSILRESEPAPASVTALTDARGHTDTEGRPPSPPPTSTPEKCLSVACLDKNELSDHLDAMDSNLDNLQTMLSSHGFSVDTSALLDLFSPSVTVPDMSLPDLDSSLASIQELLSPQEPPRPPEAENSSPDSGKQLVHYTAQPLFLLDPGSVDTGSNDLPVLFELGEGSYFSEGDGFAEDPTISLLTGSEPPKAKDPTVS
# Procedure, shortened: as §1
# SPIC = molecular target: T8, SPIC (Homo sapiens, UniProt Q8N5J4 1-248); settings: protein: recombinant; tags: N-terminal GST; dsDNA, one strand shown
# T8 sequence: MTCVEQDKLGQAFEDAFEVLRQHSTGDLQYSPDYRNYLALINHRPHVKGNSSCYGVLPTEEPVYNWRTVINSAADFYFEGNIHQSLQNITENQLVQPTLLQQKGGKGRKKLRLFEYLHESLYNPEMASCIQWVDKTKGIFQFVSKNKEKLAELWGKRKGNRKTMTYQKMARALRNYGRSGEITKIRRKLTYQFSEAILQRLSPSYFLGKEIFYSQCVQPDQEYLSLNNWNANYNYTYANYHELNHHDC
# Procedure, shortened: as §1
# ELF4 = ELF4 (Homo sapiens, UniProt Q99607 1-663); settings: protein: recombinant; tags: N-terminal GST; dsDNA, one strand shown
# ELF4, sequence (Q99607 whole entry): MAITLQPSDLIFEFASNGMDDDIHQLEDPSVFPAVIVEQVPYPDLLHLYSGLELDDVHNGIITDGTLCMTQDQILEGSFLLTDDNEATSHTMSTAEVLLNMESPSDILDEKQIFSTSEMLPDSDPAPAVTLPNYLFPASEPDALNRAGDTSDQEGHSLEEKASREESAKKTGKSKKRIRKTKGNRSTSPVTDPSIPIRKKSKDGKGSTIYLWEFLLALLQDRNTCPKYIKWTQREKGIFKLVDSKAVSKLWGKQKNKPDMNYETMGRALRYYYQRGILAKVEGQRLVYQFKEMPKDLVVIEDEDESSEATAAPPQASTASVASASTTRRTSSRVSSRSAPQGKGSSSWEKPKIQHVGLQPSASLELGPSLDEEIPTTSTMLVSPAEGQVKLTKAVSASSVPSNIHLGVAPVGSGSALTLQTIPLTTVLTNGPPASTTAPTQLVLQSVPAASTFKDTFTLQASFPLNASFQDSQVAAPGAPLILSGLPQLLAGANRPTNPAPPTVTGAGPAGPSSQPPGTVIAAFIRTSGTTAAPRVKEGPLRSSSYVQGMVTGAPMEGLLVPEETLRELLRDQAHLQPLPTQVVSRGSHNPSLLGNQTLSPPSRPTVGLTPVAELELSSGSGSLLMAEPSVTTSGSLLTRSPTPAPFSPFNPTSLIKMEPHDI
# Procedure, shortened: as §1
# ELK4 = molecular target: T9, ELK4 (Homo sapiens, UniProt P28324-2 1-405); settings: protein: recombinant; tags: N-terminal GST; dsDNA, one strand shown
# T9 sequence: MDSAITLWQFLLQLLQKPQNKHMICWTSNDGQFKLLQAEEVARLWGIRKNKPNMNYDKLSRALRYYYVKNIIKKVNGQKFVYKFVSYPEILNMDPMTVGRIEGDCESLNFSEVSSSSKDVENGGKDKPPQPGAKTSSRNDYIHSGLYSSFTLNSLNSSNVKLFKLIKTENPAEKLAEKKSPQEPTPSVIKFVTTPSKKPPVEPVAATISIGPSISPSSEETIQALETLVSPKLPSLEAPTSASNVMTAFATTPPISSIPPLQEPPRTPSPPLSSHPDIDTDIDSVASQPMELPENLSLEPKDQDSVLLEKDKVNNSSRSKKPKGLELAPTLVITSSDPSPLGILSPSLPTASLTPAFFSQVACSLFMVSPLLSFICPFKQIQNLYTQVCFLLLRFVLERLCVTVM
# Procedure, shortened: as §1
# ETV2 = molecular target: T10, ETV2 (Homo sapiens, UniProt O00321 1-342); settings: protein: recombinant; tags: N-terminal GST; dsDNA, one strand shown
# T10 sequence: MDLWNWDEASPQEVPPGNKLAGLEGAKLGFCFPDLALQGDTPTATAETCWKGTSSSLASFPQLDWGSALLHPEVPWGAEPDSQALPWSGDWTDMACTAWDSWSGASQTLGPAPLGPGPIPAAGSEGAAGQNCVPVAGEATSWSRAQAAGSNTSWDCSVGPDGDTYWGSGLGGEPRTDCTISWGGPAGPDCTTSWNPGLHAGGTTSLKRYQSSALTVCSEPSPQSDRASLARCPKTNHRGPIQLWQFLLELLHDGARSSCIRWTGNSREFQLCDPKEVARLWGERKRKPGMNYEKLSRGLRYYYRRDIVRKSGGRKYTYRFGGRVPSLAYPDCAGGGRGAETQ
# Procedure, shortened: as §1
# ELF3 = molecular target: T11, ELF3 (Homo sapiens, UniProt P78545 1-371); settings: protein: recombinant; tags: N-terminal GST; dsDNA, one strand shown
# T11 sequence: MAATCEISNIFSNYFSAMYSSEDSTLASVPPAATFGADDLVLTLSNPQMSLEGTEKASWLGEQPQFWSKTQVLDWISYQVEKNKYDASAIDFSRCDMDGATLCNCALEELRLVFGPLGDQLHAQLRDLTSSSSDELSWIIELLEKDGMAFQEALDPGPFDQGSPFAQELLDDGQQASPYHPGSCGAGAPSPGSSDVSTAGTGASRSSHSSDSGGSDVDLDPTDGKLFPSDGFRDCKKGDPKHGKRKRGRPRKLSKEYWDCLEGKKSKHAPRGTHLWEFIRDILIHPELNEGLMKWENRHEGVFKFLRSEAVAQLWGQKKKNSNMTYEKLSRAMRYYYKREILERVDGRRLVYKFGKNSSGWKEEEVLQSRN
# Procedure, shortened: as §1
# CRX = CRX (Homo sapiens, UniProt O43186 1-299); settings: protein: recombinant; tags: N-terminal GST; dsDNA, one strand shown
# CRX, sequence (O43186 whole entry): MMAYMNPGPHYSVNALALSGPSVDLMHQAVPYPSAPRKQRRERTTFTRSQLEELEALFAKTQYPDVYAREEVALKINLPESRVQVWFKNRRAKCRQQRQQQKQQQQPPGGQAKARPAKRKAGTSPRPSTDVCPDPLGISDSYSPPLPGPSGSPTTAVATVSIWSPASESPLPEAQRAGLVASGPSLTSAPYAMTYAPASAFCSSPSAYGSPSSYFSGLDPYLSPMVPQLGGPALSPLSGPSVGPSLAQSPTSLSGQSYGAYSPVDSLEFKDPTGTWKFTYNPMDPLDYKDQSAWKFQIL
# Procedure, shortened: as §1
# ETV1 = ETV1 (Homo sapiens, UniProt P50549 1-477); settings: protein: recombinant; tags: N-terminal GST; dsDNA, one strand shown
# ETV1, sequence (P50549 whole entry): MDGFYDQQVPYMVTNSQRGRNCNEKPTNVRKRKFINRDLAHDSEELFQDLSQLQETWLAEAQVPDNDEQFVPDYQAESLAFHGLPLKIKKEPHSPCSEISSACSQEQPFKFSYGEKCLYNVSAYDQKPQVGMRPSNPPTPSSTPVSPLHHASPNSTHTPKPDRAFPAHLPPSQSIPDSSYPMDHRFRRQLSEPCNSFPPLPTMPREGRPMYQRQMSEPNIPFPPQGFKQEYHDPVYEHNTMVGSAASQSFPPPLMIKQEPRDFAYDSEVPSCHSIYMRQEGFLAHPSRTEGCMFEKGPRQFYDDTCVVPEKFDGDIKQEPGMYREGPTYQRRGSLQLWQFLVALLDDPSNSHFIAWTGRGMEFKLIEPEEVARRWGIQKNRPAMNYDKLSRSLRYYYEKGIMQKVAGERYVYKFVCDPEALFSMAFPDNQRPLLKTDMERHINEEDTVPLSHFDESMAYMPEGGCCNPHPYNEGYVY
# Procedure, shortened: as §1
sequence,measurement,setting,value
GAATGT,binding signal,FLI1,"1.14 fold enrichment (6-mer frequency, TF over GST control)"
same,binding signal,ELK1,"1.11 fold enrichment (6-mer frequency, TF over GST control)"
same,binding signal,GABPA,"1.12 fold enrichment (6-mer frequency, TF over GST control)"
same,binding signal,ERG,"1.08 fold enrichment (6-mer frequency, TF over GST control)"
same,binding signal,ELF1,"1.03 fold enrichment (6-mer frequency, TF over GST control)"
same,binding signal,EHF,"1.13 fold enrichment (6-mer frequency, TF over GST control)"
same,binding signal,SPI1,"1.07 fold enrichment (6-mer frequency, TF over GST control)"
same,binding signal,SPIB,"1.12 fold enrichment (6-mer frequency, TF over GST control)"
same,binding signal,ELK3,"1.06 fold enrichment (6-mer frequency, TF over GST control)"
same,binding signal,FEV,"1.07 fold enrichment (6-mer frequency, TF over GST control)"
same,binding signal,ETV5,"1.07 fold enrichment (6-mer frequency, TF over GST control)"
same,binding signal,HSF1,"1.88 fold enrichment (6-mer frequency, TF over GST control)"
same,binding signal,SPIC,"1.11 fold enrichment (6-mer frequency, TF over GST control)"
same,binding signal,ELF4,"1.07 fold enrichment (6-mer frequency, TF over GST control)"
same,binding signal,ELK4,"1.07 fold enrichment (6-mer frequency, TF over GST control)"
same,binding signal,ETV2,"1.03 fold enrichment (6-mer frequency, TF over GST control)"
same,binding signal,ELF3,"1.2 fold enrichment (6-mer frequency, TF over GST control)"
same,binding signal,CRX,"1.02 fold enrichment (6-mer frequency, TF over GST control)"
same,binding signal,ETV1,"1.03 fold enrichment (6-mer frequency, TF over GST control)"
